The campaign covered roughly 190,000 compounds. About 270 (0.14%) were called active. Roughly 2% stayed inconclusive and do not appear here. This is one part of a sample in which actives are shown more often than they occur.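 The calls were made as follows: active = GTP binding activity at least 20% away from the 100% baseline, either lowered as inhibitor or raised as activator; inconclusive = flagged as likely green fluorescent, judged across all proteins in the well; inactive = the rest.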

This assay deals with GTPase HRas (Homo sapiens) (UniProt P01112). Put plainly: HRas wt fluorescent GTP binding changes, either direction – biochemical, wildtype, bead-based flow cytometry, multiplex, primary screen (AID 759).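 Also: 0% = unlabeled GTP competition control and 100% = no-compound control.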 Conditions: GST-Ras wt beads, Bodipy-FL-GTP binding, at 10 µM, actives lie on both sides.
Chain of GTPase HRas (Homo sapiens) (P01112 whole entry, looked up): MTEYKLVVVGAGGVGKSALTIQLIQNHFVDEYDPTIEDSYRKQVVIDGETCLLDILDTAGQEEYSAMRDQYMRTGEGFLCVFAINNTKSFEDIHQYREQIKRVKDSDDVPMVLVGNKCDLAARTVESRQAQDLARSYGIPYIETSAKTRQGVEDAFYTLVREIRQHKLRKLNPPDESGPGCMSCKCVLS
`CC1=CC(=Cc2sc3ccccc3[n+]2C)C=C(C)O1`: the GTP binding activity was 103% (inactive).
`CCOc1ccc(C2SCC(=O)Nc3c2c(C)nn3C2CCOC(C)(C)C2)cc1` (stereo not given): the GTP binding activity was 73% (active).
As to `CCCC(C)n1[nH]c(=O)c2c1NC(=O)CSC2c1ccc(OC)c(OC)c1` (stereo not given), the GTP binding activity was 98% (inactive).
The value for `COc1ccc(CN2C(=O)NC(=O)/C(=C\c3ccc(OC)c(OC)c3OC)C2=O)cc1` was 97% (inactive).
As to `Cc1ccsc1C(=O)C1CCCN(Cc2ccc(O)cc2)C1` (stereo not given), the GTP binding activity is 98% (inactive).

These data come from PubChem BioAssay AID759 (NMMLSC, 2007).
